# Results filed as inconclusive are left out. Entries that show only a call come without a potency. Values without a mark were called inactive. Active and inactive are the calls of the source. Unless noted, calls come from the whole dose curve; as a rule, active = well fitted curve in the direction sought with a large enough effect in the repeat runs; inconclusive = weak or mixed curves; inactive = no such curve, though single readings can be large; an effect the other way counts as inactive or inconclusive.
# Key:
# [1] = qHTS assay to identify aromatase inhibitors - cell viability counter screen (AID 743084);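 note: cells stimulated with testosterone during compound exposure; nearly all actives have a fitted effect of over 55% in size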
# [2] = target: Aryl hydrocarbon receptor (Homo sapiens) (UniProt P35869); experiment: qHTS assay to identify small molecule that activate the aryl hydrocarbon receptor (AhR) signaling pathway (AID 743085); note: nearly all actives have a fitted effect of over 15% in size; note: potency is the fitted concentration of half-maximal effect;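 for activation: HG2L7.5c1 human HepG2 liver cells with stably integrated DRE-driven firefly reporter; series mostly up to about 70 µM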
# Outline: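 Steps: seed HepG2-AhR-luc cells; allow 5 h at 37C; pin-transfer test compound or vehicle; incubate 24 h at 37C; add viability dye (30 min, 37C) and read fluorescence; add luciferase substrate (30 min, RT) and read luminescence.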
# [3] = qHTS assay to identify small molecule that activate the aryl hydrocarbon receptor (AhR) signaling pathway - cell viability counter screen (AID 743086);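 note: HepG2 liver cells carrying the AhR DRE luciferase reporter; series mostly up to about 70 µM; nearly all actives have a fitted effect of over 45% in size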
# Outline: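 Cytotoxicity counter screen: CellTiter-Fluor signal (30 min, 37 C) in 4000 HepG2 cells/well carrying the DRE-luciferase reporter, following 24 h compound exposure at 37 C.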
# [4] = target: Peroxisome proliferator-activated receptor gamma (Homo sapiens) (UniProt P37231); experiment: qHTS assay to identify small molecule agonists of the peroxisome proliferator-activated receptor gamma (PPARg) signaling pathway (AID 743094; active = well fitted activation curve with a large enough effect in the signal ratio in the repeat runs, not every such curve was filed as active; the % refers to the signal ratio)
# Outline: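 Fluorescence-based beta-lactamase readout in HEK293H PPARg UAS-bla cells after 17 h compound exposure (37C) and 1 h B/G FRET substrate incubation at room temperature.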
# [5] = qHTS assay to identify small molecule antagonists of the peroxisome proliferator-activated receptor gamma (PPARg) signaling pathway - cell viability counter screen (AID 743194); note: nearly all actives have a fitted effect of over 55% in size
# Outline: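 Viability was measured as CellTiter-Glo luminescence in GeneBLAzer PPARg UAS-bla HEK293H cells. These cells had been exposed 17 h at 37 C to compounds together with rosiglitazone at 50 nM final, with the beta-lactamase readout taken in the same wells.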
# [6] = qHTS assay for small molecule agonists of the antioxidant response element (ARE) signaling pathway - cell viability counter screen (AID 743203; calls by dose curve; note: nearly all actives have a fitted effect of over 55% in size; note: potency is the fitted concentration of half-maximal effect)
# Outline: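 Parallel cytotoxicity read-out for the ARE-bla screen: HepG2 reporter cells, 16 hrs with compounds, then CellTiter-Glo luminescence.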
# [7] = qHTS assay for small molecule activators of the heat shock response signaling pathway - cell viability counter screen (AID 743209); note: nearly all actives have a fitted effect of over 50% in size
# Outline: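 To flag cytotoxic compounds, HSE-bla HeLa cells plated at 1500 cells/well were dosed for 5 h at 37 C, followed by the reporter FRET read and then CellTiter-Glo, with luminescence recorded 30 min after reagent addition.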
# [8] = qHTS assay for small molecule activators of the heat shock response signaling pathway (AID 743210; active = well fitted activation curve with a large enough effect in the signal ratio in the repeat runs, with a control signal flat, not every such curve was filed as active; the % refers to the signal ratio;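 note: HeLa cells with beta-lactamase reporter driven by heat shock elements; series mostly up to about 63 µM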)
# Outline: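 Fluorescence from a cleaved B/G FRET substrate (2.5 h, room temp) reports HSE-driven beta-lactamase in HeLa cells treated 5 h at 37 C with DMSO-dissolved compounds.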
# [9] = qHTS assay for small molecule agonists of the antioxidant response element (ARE) signaling pathway (AID 743202; active = well fitted activation curve with a large enough effect in the signal ratio in the repeat runs, not every such curve was filed as active; the % refers to the signal ratio; note: potency is the fitted concentration of half-maximal effect)
# Outline: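 Beta-lactamase reporter activity, read as fluorescence intensity, reflects ARE/Nrf2 pathway induction in HepG2 cells after 16 h compound exposure at 37 C; substrate loading was 2 h at room temperature.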
# [10] = target: Peroxisome proliferator-activated receptor gamma (Homo sapiens) (UniProt P37231); experiment: qHTS assay to identify small molecule antagonists of the peroxisome proliferator-activated receptor gamma (PPARg) signaling pathway (AID 743191; calls by dose curve; note: nearly all actives have a fitted effect of over 30% in size; note: potency is the fitted concentration of half-maximal effect; for ratio activity, negative = inhibition: series mostly up to about 63 µM)
# Outline: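 Beta-lactamase reporter under UAS control in HEK293H PPARg-bla cells; compound treatment 17 h at 37C. Read-out: fluorescence intensity after 1 h room-temperature incubation with LiveBLAzer B/G FRET substrate.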
# Chain of Peroxisome proliferator-activated receptor gamma (Homo sapiens) (P37231 whole entry, looked up): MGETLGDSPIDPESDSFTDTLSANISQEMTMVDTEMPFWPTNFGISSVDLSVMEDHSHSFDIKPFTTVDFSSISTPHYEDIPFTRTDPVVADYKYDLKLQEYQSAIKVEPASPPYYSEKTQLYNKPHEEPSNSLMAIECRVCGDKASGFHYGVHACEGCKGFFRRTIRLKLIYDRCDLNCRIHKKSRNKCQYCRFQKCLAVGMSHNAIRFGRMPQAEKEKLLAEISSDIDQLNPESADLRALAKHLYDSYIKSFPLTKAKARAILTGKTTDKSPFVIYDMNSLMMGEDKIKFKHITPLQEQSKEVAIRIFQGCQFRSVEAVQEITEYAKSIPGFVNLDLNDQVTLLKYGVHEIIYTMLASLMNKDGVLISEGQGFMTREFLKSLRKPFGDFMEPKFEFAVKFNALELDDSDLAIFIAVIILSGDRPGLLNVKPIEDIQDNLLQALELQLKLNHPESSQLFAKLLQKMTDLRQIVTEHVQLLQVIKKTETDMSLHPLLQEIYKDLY
# Chain of Aryl hydrocarbon receptor (Homo sapiens) (P35869 whole entry, looked up): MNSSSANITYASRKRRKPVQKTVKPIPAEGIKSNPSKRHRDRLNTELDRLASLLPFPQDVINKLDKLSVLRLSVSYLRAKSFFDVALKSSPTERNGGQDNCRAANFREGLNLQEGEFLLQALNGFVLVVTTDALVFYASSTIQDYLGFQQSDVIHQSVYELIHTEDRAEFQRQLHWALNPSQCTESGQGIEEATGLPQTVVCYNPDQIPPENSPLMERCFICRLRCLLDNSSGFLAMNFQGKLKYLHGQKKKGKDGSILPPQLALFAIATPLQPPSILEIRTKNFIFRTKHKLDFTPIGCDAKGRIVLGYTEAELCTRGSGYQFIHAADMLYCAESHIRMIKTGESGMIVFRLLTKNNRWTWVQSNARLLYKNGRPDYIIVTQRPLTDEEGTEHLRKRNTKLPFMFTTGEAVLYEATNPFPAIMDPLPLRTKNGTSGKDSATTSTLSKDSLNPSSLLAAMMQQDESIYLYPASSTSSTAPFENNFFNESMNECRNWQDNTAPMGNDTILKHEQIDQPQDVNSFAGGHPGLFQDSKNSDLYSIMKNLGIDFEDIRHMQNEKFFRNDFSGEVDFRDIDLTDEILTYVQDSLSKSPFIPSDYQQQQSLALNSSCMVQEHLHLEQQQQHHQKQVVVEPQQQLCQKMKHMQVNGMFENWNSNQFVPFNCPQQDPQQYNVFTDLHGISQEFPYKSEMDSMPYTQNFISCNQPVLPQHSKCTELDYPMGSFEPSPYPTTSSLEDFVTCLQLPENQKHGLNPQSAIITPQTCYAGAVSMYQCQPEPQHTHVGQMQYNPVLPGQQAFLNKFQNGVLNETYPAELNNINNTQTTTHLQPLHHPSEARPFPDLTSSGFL
smiles,measurement,setting,value
Cc1cc(C)c(C)c(O)c1,Potency,[1],inactive
same,Potency,[2],inactive
same,Potency,[3],inactive
same,Potency,[4],inactive
same,Potency,[5],inactive
same,Potency,[6],inactive
same,outcome,[7],inactive
same,outcome,[8],inactive
CCOC(OCC)OCC,Potency,[1],inactive
same,Potency,[2],inactive
same,Potency,[3],inactive
same,Potency,[4],inactive
same,Potency,[5],inactive
same,Potency,[9],inactive
same,outcome,[7],inactive
same,outcome,[8],inactive
c1ccc(CN(Cc2ccccc2)Cc2ccccc2)cc1,Potency,[1],inactive
same,Potency,[2],inactive
same,Potency,[3],inactive
same,Potency,[4],inactive
same,Potency,[6],inactive
same,outcome,[7],inactive
same,outcome,[8],inactive
O=P(c1ccccc1)(c1ccccc1)c1ccccc1,Potency,[1],inactive
same,Potency,[2],inactive
same,Potency,[3],inactive
same,Potency,[4],inactive
same,Potency,[5],inactive
same,outcome,[7],inactive
same,outcome,[8],inactive
CCCCCCCCCCCCCCCCCCCl,"activity change, negative = cytotoxicity",[1],0.528% [at 8.47 µM]
same,activation,[2],-0.694% [at 8.47 µM]
same,"viability change, negative = cytotoxic",[3],-5.7% [at 8.47 µM]
same,"ratio activity, negative = inhibition",[10],3.29% [at 5.95 µM]
same,"activity change, negative = cytotoxicity",[5],3.5% [at 5.95 µM]
same,activation,[9],-2.23% [at 8.36 µM]
same,"viability change, negative = cytotoxic",[6],1.36% [at 8.36 µM]
same,"activity change, negative = cytotoxicity",[7],-2.21% [at 5.95 µM]
same,activation,[8],-1.98% [at 5.95 µM]
O=C(Nc1ccc2c(c1)Cc1ccccc1-2)C(F)(F)F,Potency,[1],inactive
same,Potency,[2],61.1 µM (active)
same,Potency,[3],inactive
same,Potency,[4],inactive
same,Potency,[5],inactive
same,Potency,[6],inactive
same,outcome,[7],inactive
same,outcome,[8],inactive
CC(CN=Cc1ccccc1O)N=Cc1ccccc1O (stereo unspecified),Potency,[1],inactive
same,Potency,[2],27.3 µM (active)
same,Potency,[3],inactive
same,Potency,[4],inactive
same,Potency,[5],inactive
same,Potency,[6],inactive
same,outcome,[7],inactive
same,outcome,[8],inactive
OCCCO,Potency,[1],inactive
same,Potency,[2],inactive
same,Potency,[3],inactive
same,Potency,[10],inactive
same,Potency,[5],inactive
same,Potency,[9],inactive
same,Potency,[6],inactive
same,outcome,[7],inactive
same,outcome,[8],inactive
O=S(=O)(O)c1cc(Cl)c(Cl)cc1Cl,Potency,[1],inactive
same,Potency,[2],inactive
same,Potency,[3],inactive
same,Potency,[10],inactive
same,Potency,[5],inactive
same,Potency,[6],inactive
same,outcome,[7],inactive
same,outcome,[8],inactive
C=CC(C)(O)CC/C=C(/C)CCC=C(C)C (stereo unspecified),Potency,[1],inactive
same,Potency,[2],inactive
same,Potency,[3],inactive
same,Potency,[4],inactive
same,Potency,[5],inactive
same,outcome,[7],inactive
same,outcome,[8],inactive
N#CCCCC(C#N)CCC#N (stereo unspecified),Potency,[1],inactive
same,Potency,[2],inactive
same,Potency,[3],inactive
same,Potency,[4],inactive
same,Potency,[9],inactive
same,Potency,[6],inactive
same,outcome,[7],inactive
same,outcome,[8],inactive
CCCCC(CC)COCCC#N (stereo unspecified),Potency,[1],inactive
same,Potency,[2],inactive
same,Potency,[3],inactive
same,Potency,[4],inactive
same,Potency,[5],inactive
same,Potency,[9],inactive
same,outcome,[7],inactive
same,outcome,[8],inactive
O=C(O)c1ccncc1,Potency,[1],inactive
same,Potency,[2],inactive
same,Potency,[3],inactive
same,Potency,[4],inactive
same,Potency,[9],inactive
same,Potency,[6],inactive
same,outcome,[7],inactive
same,outcome,[8],inactive
CCCCCCCCOCCCN,Potency,[1],inactive
same,Potency,[2],inactive
same,Potency,[3],inactive
same,Potency,[4],inactive
same,Potency,[6],54.5 µM (active)
same,outcome,[7],inactive
same,outcome,[8],inactive
CCCCCCCCCCCCSC#N,Potency,[1],inactive
same,Potency,[2],inactive
same,Potency,[3],inactive
same,Potency,[10],inactive
same,Potency,[5],inactive
same,Potency,[9],inactive
same,Potency,[6],inactive
same,outcome,[7],inactive
N#C[C@@H]1CC(F)(F)CN1C(=O)CNC1CC2CCC(C1)N2c1ncccn1 (stereo partly specified),Potency,[1],inactive
same,Potency,[2],inactive
same,Potency,[3],inactive
same,Potency,[10],inactive
same,Potency,[5],inactive
same,Potency,[9],inactive
same,Potency,[6],inactive
O=C(O)c1cccnc1Nc1cccc(C(F)(F)F)c1,Potency,[1],inactive
same,Potency,[2],inactive
same,Potency,[3],inactive
same,Potency,[10],11.9 µM (active)
same,Potency,[6],inactive
same,outcome,[8],inactive
CC1(C)CC(=O)CC(C)(C)N1,Potency,[1],inactive
same,Potency,[2],inactive
same,Potency,[3],inactive
same,Potency,[4],inactive
same,Potency,[9],inactive
same,outcome,[7],inactive
same,outcome,[8],inactive
COc1ccc(/C=C/S(=O)(=O)NC(=O)c2ccc(C)cc2Cl)cc1,Potency,[1],inactive
same,Potency,[2],inactive
same,Potency,[3],inactive
same,Potency,[4],inactive
same,Potency,[5],inactive
same,Potency,[9],inactive
same,outcome,[8],inactive
CC(=O)Oc1cccc2c1C(=O)c1c(OC(C)=O)cc(C(=O)O)cc1C2=O,Potency,[1],inactive
same,Potency,[2],inactive
same,Potency,[3],inactive
same,Potency,[4],inactive
same,Potency,[5],inactive
same,Potency,[9],15 µM (active)
same,outcome,[8],inactive
COc1ccc(C(=O)Nc2ccccc2)cc1[N+](=O)[O-],Potency,[1],inactive
same,Potency,[2],30.9 µM (active)
same,Potency,[3],inactive
same,Potency,[4],inactive
same,Potency,[5],inactive
same,outcome,[7],inactive
same,outcome,[8],inactive
COC(=O)/C=C/C(C)=C\C=C\C(C)=C\C=C\C=C(C)\C=C\C=C(C)\C=C\C(=O)O,Potency,[1],inactive
same,Potency,[2],inactive
same,Potency,[3],inactive
same,Potency,[4],inactive
same,Potency,[5],inactive
same,outcome,[8],inactive
CCCCCCC/C=C/C=O,Potency,[1],inactive
same,Potency,[2],inactive
same,Potency,[3],inactive
same,Potency,[4],inactive
same,outcome,[7],inactive
same,outcome,[8],inactive
COC=O,"activity change, negative = cytotoxicity",[1],0.892% [at 8.47 µM]
same,activation,[2],-0.706% [at 8.47 µM]
same,"viability change, negative = cytotoxic",[3],14.9% [at 8.47 µM]
same,activation,[4],1.2% [at 7.08 µM]
same,"activity change, negative = cytotoxicity",[5],-0.602% [at 5.95 µM]
same,activation,[9],-6.55% [at 8.36 µM]
same,"activity change, negative = cytotoxicity",[7],-11.9% [at 5.95 µM]
O=C(O)c1c2ccccc2cc2ccccc12,Potency,[1],inactive
same,Potency,[2],inactive
same,Potency,[3],inactive
same,Potency,[10],inactive
same,Potency,[5],inactive
same,Potency,[9],inactive
same,Potency,[6],inactive
same,outcome,[7],inactive
same,outcome,[8],inactive
CS(C)=O,Potency,[1],inactive
same,Potency,[2],inactive
same,Potency,[3],inactive
same,Potency,[4],inactive
same,Potency,[5],inactive
same,Potency,[6],inactive
NCCOCCOCCN,Potency,[1],inactive
same,Potency,[2],inactive
same,Potency,[3],inactive
same,Potency,[10],inactive
same,Potency,[5],inactive
same,Potency,[9],48.6 µM (active)
same,Potency,[6],inactive
same,outcome,[7],inactive
Cc1cc(C)n(CO)n1,Potency,[1],inactive
same,Potency,[2],inactive
same,Potency,[3],inactive
same,Potency,[4],inactive
same,Potency,[5],inactive
same,Potency,[9],inactive
same,outcome,[7],inactive
same,outcome,[8],inactive
C=Cc1ccc(C=C)cc1,Potency,[1],inactive
same,Potency,[2],inactive
same,Potency,[3],inactive
same,Potency,[4],inactive
same,Potency,[9],inactive
same,Potency,[6],inactive
same,outcome,[7],inactive
same,outcome,[8],inactive
CCCC1CCCC(=O)O1 (stereo unspecified),Potency,[1],inactive
same,Potency,[2],inactive
same,Potency,[3],inactive
same,Potency,[10],inactive
same,Potency,[5],inactive
same,Potency,[9],inactive
same,Potency,[6],inactive
same,outcome,[7],inactive
same,outcome,[8],inactive

# — PubChem BioAssay (Tox21)
